# The antibiotic and cytotoxicity screens of Wong et al. (2023)
# Among all 39,000 compounds or so, about 3,300 (8.5%) were called active. The sample as a whole holds a higher share of actives than the screen did.
# Test system: HepG2
# Experiment: cytotoxicity call (relative viability < 0.9)
# Conditions: 10 µM
row,Structure (SMILES),cytotoxicity call
1,C[C@H]1CCCCO[C@H](CN(C)Cc2ccc(C(F)(F)F)cc2)[C@@H](C)CN([C@@H](C)CO)C(=O)c2cc(NC(=O)Nc3ccc(C(F)(F)F)cc3)ccc2O1,active
2,C[C@H](CO)N1C[C@H](C)[C@H](CN(C)CC2CCCCC2)OCCCC[C@H](C)Oc2ccc(NC(=O)Nc3ccccc3)cc2C1=O,active
3,C[C@@H]1CN([C@H](C)CO)C(=O)Cc2cc(NC(=O)Cc3cn(C)c4ccccc34)ccc2O[C@H]1CN(C)Cc1ccc(Oc2ccccc2)cc1,inactive
4,CCN[C@H]1CCS(=O)(=O)C1,inactive
5,C[C@@H]1CN([C@@H](C)CO)C(=O)Cc2cc(NS(=O)(=O)c3ccccc3)ccc2O[C@H]1CN(C)Cc1ccc(Oc2ccccc2)cc1,inactive
6,C[C@H](CO)N1C[C@H](C)[C@H](CN(C)S(=O)(=O)c2ccc(F)cc2)Oc2c(NC(=O)c3cnccn3)cccc2C1=O,inactive
7,COCC#Cc1ccc2c(c1)O[C@@H](CN(C)C(=O)CN(C)C)[C@H](C)CN([C@H](C)CO)S2(=O)=O,inactive
8,O=C(N[C@@H](c1ccc(-c2ccccc2)cc1)c1cnccn1)C1CCN(Cc2cccc(C(F)(F)F)c2)CC1,inactive
9,C[C@H](CO)N1C[C@H](C)[C@H](CN(C)S(=O)(=O)c2ccc(F)cc2)OCCCC[C@H](C)Oc2ccc(NC(=O)NC3CCCCC3)cc2C1=O,active
10,C=C(C(=O)O)[C@@H](CCCCCCOC(=O)C(=O)OCCCCCC[C@@H](C(=C)C(=O)O)C(=O)O)C(=O)O,inactive
11,COc1ccc([C@H]([C@H](Cc2ccccc2)OC(C)=O)N(C/C=C\[C@@H](O)c2ccccc2)[C@@H](Cc2ccccc2)C(OC)OC)cc1,inactive
12,C[C@@H]1CN([C@@H](C)CO)S(=O)(=O)c2ccc(C#CCC3CCCC3)cc2O[C@H]1CN(C)C(=O)c1cnccn1,inactive
13,O=c1cc(-c2ccccc2)oc2ccccc12,inactive
14,C[C@@H]1CCCCO[C@H](CN(C)S(=O)(=O)c2ccc(Cl)cc2)[C@@H](C)CN([C@H](C)CO)C(=O)c2cc(NS(=O)(=O)c3ccc(Cl)cc3)ccc2O1,inactive
15,C[C@H]1CN([C@@H](C)CO)S(=O)(=O)c2ccc(C#CC3(O)CCCC3)cc2O[C@H]1CN(C)C(=O)Nc1ccccc1,inactive
16,COc1ccc(S(=O)(=O)N(C)C[C@H]2OCCCC[C@H](C)Oc3ccc(NC(=O)Nc4ccccc4)cc3C(=O)N([C@H](C)CO)C[C@@H]2C)cc1,inactive
17,C[C@@H]1CN([C@H](C)CO)C(=O)CCCn2cc(nn2)CO[C@@H]1CN(C)S(=O)(=O)c1ccccc1C#N,inactive
18,Cc1noc(C)c1NC(=O)N(C)C[C@@H]1OCCCC[C@@H](C)Oc2ccc(NC(=O)Nc3ccc(F)cc3)cc2C(=O)N([C@H](C)CO)C[C@@H]1C,inactive
19,C[C@@H]1CN([C@H](C)CO)C(=O)c2cccc(NS(=O)(=O)c3ccc(Cl)cc3)c2O[C@@H]1CN(C)Cc1ccc(C(=O)Nc2ccccc2N)cc1,inactive

row,Structure (SMILES),cytotoxicity call
1,C[C@H]1CCCCO[C@H](CN(C)CC2CCCCC2)[C@@H](C)CN([C@@H](C)CO)C(=O)c2cc(NC(=O)Nc3ccccc3)ccc2O1,inactive
2,CNC(=O)C[C@H]1CC[C@H]2[C@@H](COC[C@@H](O)CN2C(=O)c2ccc3c(c2)OCO3)O1,inactive
3,CCS(=O)(=O)Nc1ccc2c(c1)C(=O)N(C)C[C@H](OC)[C@@H](C)CN(Cc1ccccn1)[C@H](C)CO2,inactive
4,O=C(Nc1cc(Cl)cc(Cl)c1O)c1c(O)c(Cl)cc(Cl)c1Cl,inactive
5,CCOC(=O)C(CCc1ccccc1)NC1CCc2ccccc2N(CC(=O)O)C1=O.Cl (configuration not stated),inactive
6,COc1ccc2nc3ccc(Cl)cc3c(SCCCN)c2c1,inactive
7,COc1ccccc1NC(=O)Nc1ccc2c(c1)C(=O)N(C)C[C@@H](OC)[C@H](C)CN(Cc1ccccc1Cl)[C@H](C)CO2,inactive
8,Cc1ccccc1S(=O)(=O)N(C)C[C@@H]1Oc2ccc(NC(=O)Nc3ccc(Cl)c(Cl)c3)cc2CC(=O)N([C@@H](C)CO)C[C@@H]1C,active
9,C[C@H]1CN([C@@H](C)CO)C(=O)Cc2cc(NC(=O)NC3CCCCC3)ccc2O[C@@H]1CN(C)Cc1ccc(Oc2ccccc2)cc1,inactive
10,C[C@@H]1CCCCO[C@@H](CN(C)Cc2ccc(Cl)c(Cl)c2)[C@H](C)CN([C@@H](C)CO)C(=O)c2cc(NC(=O)Nc3ccccc3)ccc2O1,inactive
11,CCC1OC(=O)CC(O)C(C)C(OC2OC(C)C(O)C(N(C)C)C2O)C(CCN2CC(C)CC(C)C2)CC(C)C(=O)C=CC(C)=CC1COC1OC(C)C(O)C(OC)C1OC (configuration not stated),active
12,COc1ccc(CN(C)C[C@H]2Oc3c(NS(=O)(=O)c4c(C)noc4C)cccc3C(=O)N([C@H](C)CO)C[C@H]2C)cc1,inactive
13,COc1cccc(C(=O)Nc2ccc3c(c2)C(=O)N(C)[C@@H]2CC[C@H](CC(=O)NCCCN4CCOCC4)O[C@@H]2CO3)c1,inactive
14,CCOC(=O)c1cc(C(=O)OCC)n(C)n1,inactive
15,C[C@H](CO)N1C[C@H](C)[C@H](CN(C)Cc2ccc(Cl)c(Cl)c2)OCCCC[C@H](C)Oc2ccc(NC(=O)Nc3ccc(C(F)(F)F)cc3)cc2C1=O,active
16,C[C@H]1CN([C@@H](C)CO)C(=O)Cc2cc(NC(=O)Nc3ccc(C(F)(F)F)cc3)ccc2O[C@H]1CN(C)Cc1ccncc1,active
17,C[C@@H]1CCCCO[C@H](CN(C)C(=O)Nc2cccc3ccccc23)[C@H](C)CN([C@H](C)CO)C(=O)c2cc(NS(=O)(=O)c3ccc(Cl)cc3)ccc2O1,active
18,C[C@@H]1CCCCO[C@@H](CN(C)Cc2ccc(Cl)c(Cl)c2)[C@H](C)CN([C@@H](C)CO)C(=O)c2cc(NC(=O)NC3CCCCC3)ccc2O1,inactive
19,C=CCC[C@@H](Cc1ccc(F)cc1)C(=O)OC[C@@H](Cc1c[nH]c2ccccc12)NC(=O)[C@H](CC=C)CC(=O)N[C@@H](CO)Cc1ccccc1,inactive

row,Structure (SMILES),cytotoxicity call
1,Cc1cccn2c(CN)cnc12,inactive
2,CC[C@H]1Sc2ccccc2NC1=O,inactive
3,CCOc1nc2cccc(C(=O)O[C@@H](C)OC(=O)OC3CCCCC3)c2n1Cc1ccc(-c2ccccc2-c2nn[nH]n2)cc1,inactive
4,COc1ccc([Si](C)(C)[C@H]2[C@H](CC(=O)N3Cc4ccccc4C[C@H]3CO)O[C@@]3(C(=O)N(C)c4c(Br)cc(C)cc43)[C@@H]2C)cc1,inactive
5,CC[C@@H](NC)C(=O)O,inactive
6,C[C@H](CO)N1C[C@H](C)[C@@H](CN(C)C(=O)Nc2cccc3ccccc23)Oc2ccc(NC(=O)Nc3ccc(C(F)(F)F)cc3)cc2C1=O,inactive
7,CC(C)CC#Cc1cnc2c(c1)C(=O)N([C@@H](C)CO)C[C@@H](C)[C@@H](CN(C)S(=O)(=O)c1cccs1)O2,inactive
8,COc1ccc(S(=O)(=O)N(C)C[C@H]2OCCCC[C@H](C)Oc3ccc(NC(=O)Nc4ccccc4)cc3C(=O)N([C@@H](C)CO)C[C@@H]2C)cc1,inactive
9,C[C@@H]1CN([C@@H](C)CO)C(=O)c2cc(NC(=O)CCN3CCOCC3)ccc2O[C@H]1CN(C)C(=O)Nc1ccc(F)cc1,inactive
10,C[C@@H]1CN([C@H](C)CO)C(=O)c2cc(NS(=O)(=O)c3ccc(F)cc3)ccc2O[C@@H](C)CCCCO[C@@H]1CN(C)C(=O)Cc1ccccc1,inactive
11,O=C(O)C[C@@H]1C=C[C@@H](NC(=O)c2ccncc2)[C@H](CO)O1,inactive
12,C[C@@H]1CCCCO[C@H](CN(C)C(=O)C2CCCCC2)[C@H](C)CN([C@@H](C)CO)C(=O)c2cc(NS(=O)(=O)c3cccs3)ccc2O1,inactive
13,C[C@@](Cc1ccccc1)(NC(=O)CN)c1ccccc1,inactive
14,C[C@H](CO)N1C[C@H](C)[C@@H](CN(C)C(=O)Nc2cccc3ccccc23)OCCCC[C@H](C)Oc2ccc(NS(=O)(=O)c3ccc(F)cc3)cc2C1=O,inactive
15,CC(C)(C(=O)O)c1ccc([C@@H](O)CCCN2CCC(C(O)(c3ccccc3)c3ccccc3)CC2)cc1,inactive
16,CC(=O)N(O)CCCCCNC(=O)CCC(=O)N(O)CCCCCNC(=O)CCC(=O)N(O)CCCCCN.CS(=O)(=O)O,active
17,C[C@H](CO)N1C[C@H](C)[C@@H](CN(C)C(=O)c2ccc3c(c2)OCO3)Oc2ncc(C3=CCCC3)cc2C1=O,inactive
18,CC1OC(OC2C(O)CC(OC3C(O)CC(OC4CCC5(C)C(CCC6C5CCC5(C)C(C7=CC(=O)OC7)CCC65O)C4)OC3C)OC2C)CC(O)C1O (configuration not stated),active
19,CCOc1ccc(S(=O)(=O)[O-])c2cccnc12.[Na+],inactive
